# Activity calls are given as the source filed them. How the source made its calls: active means hit-call score of the fitted dose curve at least 0.9, where 1 is the maximum; inactive means score below 0.9.
# Experiments:
# [1] = read-out: Human Leukocyte Antigen - DR isotype (HLADR), HLA-DRA (gene 3122); experiment: BSK_BE3C_HLADR: BioMAP Diversity Plus: BE3C Assay for Human Leukocyte Antigen - DR isotype (HLADR) Biomarker Activity (AID 2283032); settings: primary human bronchial epithelial cells; actives raise or lower the signal
# Procedure, shortened: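 Human primary bronchial epithelial cells (BE3C system) exposed to compound for 24 hours; cell-surface HLA-DR measured by ELISA, fitted bidirectionally relative to DMSO. Total protein by SRB in parallel cultures tracked cytotoxicity.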
# [2] = read-out: Vascular cell adhesion molecule 1 (VCAM1), VCAM1 (gene 7412); experiment: BSK_4H_VCAM1: BioMAP Diversity Plus: 4H Assay for Vascular cell adhesion molecule 1 (VCAM1) Biomarker Activity (AID 2283033); settings: primary human endothelial cells (HUVEC); actives raise or lower the signal
# Procedure, shortened: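 Primary human umbilical vein endothelial cells, 4H stimulation system, treated for 24 h; cell-surface VCAM-1 quantified by ELISA. Bidirectional fitting against DMSO; cytotoxicity tracked by SRB total-protein staining in parallel cultures.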
# [3] = read-out: Interferon-gamma inducible Protein 10 (IP10), CXCL10 (gene 3627); experiment: BSK_BE3C_IP10: BioMAP Diversity Plus: BE3C Assay for Interferon-gamma inducible Protein 10 (IP10) Biomarker Activity (AID 2283034); settings: primary human bronchial epithelial cells; actives raise or lower the signal
# Procedure, shortened: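 Primary human bronchial epithelial cells, with IP-10 measured by ELISA 24 hours after chemical dosing. Bidirectional fit against DMSO; cytotoxicity checked by SRB total protein staining in parallel cultures.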
# [4] = read-out: Monokine induced gamma interferon (MIG), CXCL9 (gene 4283); experiment: BSK_BE3C_MIG: BioMAP Diversity Plus: BE3C Assay for Monokine induced gamma interferon (MIG) Biomarker Activity (AID 2283035); settings: primary human bronchial epithelial cells; actives raise or lower the signal;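 on outcome: MIG protein measured by ELISA in BE3C cultures after 24 h of dosing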
# Procedure, shortened: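 ELISA read-out of MIG in human lung bronchial epithelial primary cultures, 24 h post-dosing. Bidirectional curve fit vs DMSO baseline.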
# [5] = read-out: Transforming growth factor beta 1 (TGFb1), TGFB1 (gene 7040); experiment: BSK_BE3C_TGFb1: BioMAP Diversity Plus: BE3C Assay for Transforming growth factor beta 1 (TGFb1) Biomarker Activity (AID 2283036); settings: primary human bronchial epithelial cells; actives raise or lower the signal
# Procedure, shortened: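 Primary human bronchial epithelial cells dosed with chemical; TGF-b1 measured by ELISA 24 h after dosing. Bidirectional curve fitting against DMSO negative control; SRB total-protein staining in parallel cultures gauged cytotoxicity.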
# [6] = read-out: Plasminogen activator inhibitor-1 (PAI1), SERPINE1 (gene 5054); experiment: BSK_BE3C_PAI1: BioMAP Diversity Plus: BE3C Assay for Plasminogen activator inhibitor-1 (PAI1) Biomarker Activity (AID 2283037); settings: primary human bronchial epithelial cells; actives raise or lower the signal
# Procedure, shortened: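 Primary human bronchial epithelial cells (BE3C system) exposed 24 h; PAI-1 quantified by ELISA. Parallel sulforhodamine B staining of total protein flags cytotoxicity. Bidirectional fit versus DMSO.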
# [7] = read-out: urokinase plasminogen activator (uPA), PLAU (gene 5328); experiment: BSK_BE3C_uPA: BioMAP Diversity Plus: BE3C Assay for urokinase plasminogen activator (uPA) Biomarker Activity (AID 2283038); settings: primary human bronchial epithelial cells; actives raise or lower the signal;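 on outcome: uPA protein level quantified by ELISA in cell cultures; uPA read one day after compound addition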
# Procedure, shortened: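 Using confluent primary human lung bronchial epithelial cultures, we dosed chemicals, waited 24 h, then ran a uPA ELISA, fitting bidirectionally against DMSO.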
# [8] = read-out: Urokinase-type plasminogen activator receptor (uPAR), PLAUR (gene 5329); experiment: BSK_BE3C_uPAR: BioMAP Diversity Plus: BE3C Assay for Urokinase-type plasminogen activator receptor (uPAR) Biomarker Activity (AID 2283039); settings: primary human bronchial epithelial cells; actives raise or lower the signal;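 further: uPAR protein level measured by ELISA on the cells; cells exposed to compound for one day before measurement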
# Procedure, shortened: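 Primary human bronchial epithelial cells dosed for 24 h; uPAR quantified by ELISA with bidirectional fitting against DMSO. Overt cytotoxicity assessed in parallel cultures by SRB total-protein staining (0.1% SRB, 560 nm).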
# [9] = read-out: Interleukin-6 (IL6), IL6 (gene 3569); experiment: BSK_CASM3C_IL6: BioMAP Diversity Plus: CASM3C Assay for Interleukin-6 (IL6) Biomarker Activity for (AID 2283040); settings: primary human coronary artery smooth muscle cells; actives raise or lower the signal
# [10] = read-out: Tissue plasminogen activator (tPA), PLAT (gene 5327); experiment: BSK_BE3C_tPA: BioMAP Diversity Plus: BE3C Assay for Tissue plasminogen activator (tPA) Biomarker Activity (AID 2283041); settings: primary human bronchial epithelial cells; actives raise or lower the signal;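 on outcome: tPA level quantified by ELISA one day after compound addition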
# Procedure, shortened: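 Primary human bronchial epithelial cells in the BE3C system, exposed to compound for 24 h. tPA was quantified by ELISA; DMSO served as baseline, with gain or loss of signal fitted. Cytotoxicity checked in parallel cultures by SRB total-protein staining.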
# [11] = read-out: Interleukin-8 (IL8), CXCL8 (gene 3576); experiment: BSK_CASM3C_IL8: BioMAP Diversity Plus: CASM3C Assay for Interleukin-8 (IL8) Biomarker Activity (AID 2283042); settings: primary human coronary artery smooth muscle cells; actives raise or lower the signal;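 further: IL-8 protein level quantified by ELISA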
# [12] = read-out: Human Leukocyte Antigen - DR isotype (HLADR), HLA-DRA (gene 3122); experiment: BSK_CASM3C_HLADR: BioMAP Diversity Plus: CASM3C Assay for Human Leukocyte Antigen - DR isotype (HLADR) Biomarker Activity (AID 2283043); settings: primary human coronary artery smooth muscle cells; actives raise or lower the signal;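 further: cell-surface HLA-DR protein level quantified by ELISA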
# [13] = read-out: Macrophage colony-stimulating factor (MCSF), CSF1 (gene 1435); experiment: BSK_CASM3C_MCSF: BioMAP Diversity Plus: CASM3C Assay for Macrophage colony-stimulating factor (MCSF) Biomarker Activity (AID 2283044); settings: primary human coronary artery smooth muscle cells; actives raise or lower the signal;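 further: M-CSF protein amount quantified by ELISA after 24 h exposure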
# [14] = read-out: Low-density lipoprotein receptor (LDLR), LDLR (gene 3949); experiment: BSK_CASM3C_LDLR: BioMAP Diversity Plus: CASM3C Assay for Low-density lipoprotein receptor (LDLR) Biomarker Activity (AID 2283045); settings: primary human coronary artery smooth muscle cells; actives raise or lower the signal;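 further: LDLR protein level on the cell surface quantified by ELISA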
# [15] = read-out: Monocyte Chemoattractant Protein-1 (MCP1), CCL2 (gene 6347); experiment: BSK_CASM3C_MCP1: BioMAP Diversity Plus: CASM3C Assay for Monocyte Chemoattractant Protein-1 (MCP1) Biomarker Activity (AID 2283046); settings: primary human coronary artery smooth muscle cells; actives raise or lower the signal;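 further: MCP-1 level quantified by ELISA 24 h after dosing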
# [16] = BSK_CASM3C_Proliferation: Cell Proliferation Assessment in the BioMAP Diversity Plus: CASM3C Assay (AID 2283047); settings: primary human coronary artery smooth muscle cells;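 further: sulforhodamine B total protein stain as relative cell number at 560 nm; sub-confluent cells exposed 48 h before staining; fitted both ways against DMSO so gain or loss of cell number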
# [17] = read-out: Monokine induced gamma interferon (MIG), CXCL9 (gene 4283); experiment: BSK_CASM3C_MIG: BioMAP Diversity Plus: CASM3C Assay for Monokine induced gamma interferon (MIG) Biomarker Activity (AID 2283048); settings: primary human coronary artery smooth muscle cells; actives raise or lower the signal;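 further: MIG protein level measured by ELISA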
# [18] = read-out: serum amyloid A (SAA), SAA1 (gene 6288); experiment: BSK_CASM3C_SAA: BioMAP Diversity Plus: CASM3C Assay for serum amyloid A (SAA) Biomarker Activity (AID 2283049); settings: primary human coronary artery smooth muscle cells; actives raise or lower the signal;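 further: SAA protein level quantified by ELISA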
# [19] = BSK_CASM3C_SRB: Viability Assessment in the BioMAP Diversity Plus: CASM3C Assay (AID 2283050); settings: primary human coronary artery smooth muscle cells
# [20] = read-out: Thrombomodulin, THBD (gene 7056); experiment: BSK_CASM3C_Thrombomodulin: BioMAP Diversity Plus: CASM3C Assay for Thrombomodulin Biomarker Activity (AID 2283051); settings: primary human coronary artery smooth muscle cells; actives raise or lower the signal;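 further: thrombomodulin protein level measured by ELISA 24 h after dosing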
structure (smiles),measurement,setting,value
CS(=O)(=O)c1ccc([C@@H](C[C@H]2CCC(=O)C2)C(=O)Nc2cnccn2)cc1Cl,outcome,[1],inactive
same,outcome,[2],inactive
same,outcome,[3],inactive
same,outcome,[4],inactive
same,outcome,[5],inactive
same,outcome,[6],inactive
same,outcome,[7],inactive
same,outcome,[8],inactive
same,outcome,[9],inactive
same,outcome,[10],inactive
same,outcome,[11],inactive
same,outcome,[12],inactive
same,outcome,[13],inactive
same,outcome,[14],inactive
same,outcome,[15],inactive
same,outcome,[16],inactive
same,outcome,[17],inactive
same,outcome,[18],inactive
same,outcome,[19],inactive
same,outcome,[20],inactive
CCCCOC(=O)CCCCC(=O)OCCCC,outcome,[1],inactive
same,outcome,[2],inactive
same,outcome,[3],inactive
same,outcome,[4],inactive
same,outcome,[5],inactive
same,outcome,[6],inactive
same,outcome,[7],inactive
same,outcome,[8],inactive
same,outcome,[9],inactive
same,outcome,[10],inactive
same,outcome,[11],inactive
same,outcome,[12],inactive
same,outcome,[13],inactive
same,outcome,[14],inactive
same,outcome,[15],inactive
same,outcome,[16],inactive
same,outcome,[17],inactive
same,outcome,[18],inactive
same,outcome,[19],inactive
same,outcome,[20],inactive
CC(N)=O,outcome,[1],inactive
same,outcome,[2],inactive
same,outcome,[3],inactive
same,outcome,[4],inactive
same,outcome,[5],inactive
same,outcome,[7],inactive
same,outcome,[8],inactive
same,outcome,[9],inactive
same,outcome,[10],inactive
same,outcome,[11],inactive
same,outcome,[12],inactive
same,outcome,[13],inactive
same,outcome,[14],inactive
same,outcome,[15],inactive
same,outcome,[16],inactive
same,outcome,[17],inactive
same,outcome,[18],inactive
same,outcome,[19],inactive
same,outcome,[20],inactive
CCCCCCC(CCCCCCCCCCC(=O)OCC(COC(C)=O)OC(C)=O)OC(C)=O (centres undefined),AC50,[1],10 µM (active)
same,outcome,[2],inactive
same,AC50,[3],11.4 µM (active)
same,AC50,[4],13.7 µM (active)
same,AC50,[5],7.57 µM (active)
same,AC50,[6],7.39 µM (active)
same,AC50,[7],13.2 µM (active)
same,outcome,[8],inactive
same,outcome,[9],inactive
same,AC50,[10],3.58 µM (active)
same,outcome,[11],inactive
same,outcome,[12],inactive
same,outcome,[13],inactive
same,outcome,[14],inactive
same,outcome,[15],inactive
same,outcome,[16],inactive
same,outcome,[17],inactive
same,outcome,[18],inactive
same,outcome,[19],inactive
same,outcome,[20],inactive
Oc1ccc(O)cc1,outcome,[1],inactive
same,AC50,[2],10.9 µM (active)
same,outcome,[3],inactive
same,outcome,[4],inactive
same,outcome,[5],inactive
same,outcome,[6],inactive
same,AC50,[7],7.83 µM (active)
same,outcome,[8],inactive
same,outcome,[9],inactive
same,outcome,[10],inactive
same,outcome,[11],inactive
same,AC50,[12],9.58 µM (active)
same,AC50,[13],15.1 µM (active)
same,outcome,[14],inactive
same,outcome,[15],inactive
same,AC50,[16],25.7 µM (active)
same,outcome,[17],inactive
same,outcome,[18],inactive
same,outcome,[19],inactive
same,AC50,[20],10.7 µM (active)
O=NO,outcome,[1],inactive
same,outcome,[2],inactive
same,outcome,[3],inactive
same,outcome,[4],inactive
same,outcome,[5],inactive
same,outcome,[6],inactive
same,outcome,[7],inactive
same,outcome,[8],inactive
same,outcome,[9],inactive
same,outcome,[10],inactive
same,outcome,[11],inactive
same,outcome,[12],inactive
same,outcome,[13],inactive
same,outcome,[14],inactive
same,outcome,[15],inactive
same,outcome,[16],inactive
same,outcome,[17],inactive
same,outcome,[18],inactive
same,outcome,[19],inactive
same,outcome,[20],inactive
COc1ccc(OC(F)(F)F)cc1CN[C@H]1CCCN[C@H]1c1ccccc1,outcome,[1],inactive
same,outcome,[2],inactive
same,outcome,[3],inactive
same,outcome,[4],inactive
same,outcome,[5],inactive
same,outcome,[6],inactive
same,AC50,[7],20 µM (active)
same,outcome,[8],inactive
same,outcome,[9],inactive
same,outcome,[10],inactive
same,outcome,[11],inactive
same,AC50,[12],14.7 µM (active)
same,outcome,[13],inactive
same,AC50,[14],6.31 µM (active)
same,outcome,[15],inactive
same,AC50,[16],29.6 µM (active)
same,outcome,[17],inactive
same,outcome,[18],inactive
same,AC50,[19],15 µM (active)
same,outcome,[20],inactive

# From PubChem BioAssay (EPA / NIEHS)
